The list is not random: actives were taken first. Their share in the collection is about 8.3%.
Lassa entry inh = Lassa virus entry inhibition. AID 540256. Lassa virus pseudotype entry inhibition, cell reporter. 300,000 compounds, 1.2% hits. Potency, µM (titrated, usually from 37.9 µM), inactives show top-dose activity change, negative = inhibition, most hits filed as inhibitors; calls by dose curve; tested in HEK293 cells; further: potency means the concentration at half of the fitted maximal effect; nearly all actives have a fitted effect of over 50% in size
HCMV inh = inhibitors of human cytomegalovirus | HFF cells, HCMV-luciferase reporter, 72 h; hits give low values | activity change, negative = inhibition, % at 57.5 µM | 410,000 compounds, 4.5% hits; in the data active means activity change below about -60%; inconclusive means no clear call, values can overlap the other calls; inactive means above about -39%
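HFF cells seeded 16 h at 37C, treated with compounds, infected with luciferase-reporter HCMV at MOI 1 PFU/cell; luciferase read at 72 h post infection, normalized to buffer-only and Salinomycin controls.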
Marburg entry inh = blocks Marburg virus binding to or entry into cells; 300,000 compounds, 1.8% hits; Marburg virus pseudotyped entry inhibition, cell reporter; Potency, µM (series often up to 37.8 µM), for the others: top-dose activity change, negative = inhibition, most hits filed as inhibitors; AID 540276; calls by dose curve; tested in HEK293 cells; further: potency means the concentration at half of the fitted maximal effect
FBPA Giardia inh = inhibitors of Giardia lamblia fructose-1,6-bisphosphate aldolase; A8B2U2; purified Giardia FBPA; Potency, µM (titrated, usually from 59.6 µM), for the others: at the highest dose activity, negative = inhibition, actives largely listed as inhibitors; 290,000 compounds, 0.71% hits; AID 2451; further: potency means the concentration at half of the fitted maximal effect; nearly all actives have a fitted effect of over 55% in size
Target sequence (A8B2U2 whole entry, looked up): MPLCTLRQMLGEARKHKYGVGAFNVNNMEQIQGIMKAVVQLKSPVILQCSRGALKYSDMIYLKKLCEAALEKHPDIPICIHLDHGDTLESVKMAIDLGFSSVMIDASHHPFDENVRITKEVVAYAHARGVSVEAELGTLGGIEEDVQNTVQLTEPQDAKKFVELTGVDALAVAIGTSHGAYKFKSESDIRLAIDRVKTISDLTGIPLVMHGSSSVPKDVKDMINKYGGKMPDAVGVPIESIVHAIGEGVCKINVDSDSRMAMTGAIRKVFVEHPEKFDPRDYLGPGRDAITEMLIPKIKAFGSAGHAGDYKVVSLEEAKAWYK
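Giardia FBPA (40 nM reagent) was preincubated 10 min at RT with compound (up to 57.5 uM final), then substrate plus GAPDH/TPI/NAD/arsenate coupling system with diaphorase/resazurin was added; resorufin fluorescence (525/598 nm) was read after 20 min.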
HCV inh = blocks hepatitis C virus. Potency, µM (series often up to 41.8 µM), for inactives: top-dose activity change, negative = inhibition, usual class: inhibitors. 340,000 compounds, 3.4% hits. Huh7.5.1 HCVcc-Cre infection, luciferase reporter, 44 h; further: potency means the concentration at half of the fitted maximal effect
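1,000 cells/well; 4 h culture; + compound; + HCVcc-Cre (~0.5 moi); 44 h; luciferase substrate, RT 15 min; read 15 sec.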
FMDV antiviral = antivirals against foot and mouth disease virus; FMDV antiviral cell-based qHTS; Potency, µM (top dose mostly 57.9 µM), without a hit: top-dose activity change, negative = inhibition, actives largely listed as inhibitors; 410,000 compounds, 1.2% hits; AID 1159524; calls by dose curve; tested in HEK293T cells; further: read-out not given here; potency means the concentration at half of the fitted maximal effect; nearly all actives have a fitted effect of over 45% in size
Starred values were filed as active, the others as inactive; ? = inconclusive; / = not tested or not shown; ! = repeats disagree; [ ] = remark or other dose. Unless noted, the call rests on the fitted dose curve; in most records, active means well fitted curve in the direction sought with a large enough effect; inconclusive means small, poorly fitted or top-dose-only effect, or another doubt; inactive means no such curve, though single readings can be large; an effect the other way counts as inactive or inconclusive. On the % scale 0 is the no-effect control and ±100 the full control effect.

SMILES	Lassa entry inh	HCMV inh	Marburg entry inh	FBPA Giardia inh	HCV inh	FMDV antiviral
Cc1ccc(Cl)cc1N1CCN(C(=O)c2cnc(N3CCOCC3)c3ccccc23)CC1	?	-36	/	/	/	?
CSc1ccc2c(c1)[C@H](N1CCN(C)CC1)Cc1ccccc1S2	/	/	?	5%	/	?
Cc1ccc2c(Cl)cc(Cl)c(OCC(=O)Nc3cc(S(=O)(=O)N(C)C)ccc3C)c2n1	?	-28	4µM*	?	2.5µM*	?
COc1cc(Cl)c(CN2CCOc3ccc(CN4CCCCC4CO)cc3C2)cc1OC (centres undefined)	/	/	/	/	/	-4%
Cn1c(CO)c(-c2ccccc2)c2cc([N+](=O)[O-])ccc21	3%	-37	0%	1%	10µM*	-10%
Cc1occc1C(=O)Nc1cccc(-c2nc(CNC(=O)c3ccc(N4CCCCC4)cc3)c(C)o2)c1	/	/	/	/	/	20%
O=C(c1ccc(-c2cccc([N+](=O)[O-])c2)o1)N1CCN(c2ccc([N+](=O)[O-])cc2)CC1	-30%	-61*	?	/	?	?
Cc1cccc2nc(CNC(=O)CN3Cc4cc(Cl)ccc4OC(C)C3)cn12 (centres undefined)	/	/	/	/	/	-5%
CCCn1c(-c2ccc(F)cc2)nc2c(NCCCCN(C)C)nc(C)nc21	/	/	/	0%	/	/
CC1(C)CC(C)(c2ccc(O)cc2O)N(c2ccc3ccccc3c2)C(=S)N1 (centres undefined)	-4%	-15	-9%[46.1 µM]	-21%	10µM*	-2%
C[N+]1=C(/C=C/Nc2ccccc2Cl)C(C)(C)c2ccccc21	-28%	-33	?	10%	?	-28%
COc1ccccc1N=C(C)C1=C(O)CC(c2ccccc2)CC1=O (centres undefined)	?	-84*	?	0%	?	-27%
c1ccc(CCNc2nc3ccccc3s2)cc1	-19%	-4	?	-3%	-11%	21%
COc1cc(N/N=C(\C)c2ccc(O)c(C)c2)nc(-c2ccccc2)n1	?	-90*	?	-10%	?	2%
Cc1ncc2c(c1CNC(=O)c1cncs1)CCN(C(=O)c1ccsc1)C2	/	/	/	/	/	-14%
COc1cccc(C(=O)NC(=S)N2CCN(c3ccc(C(F)(F)F)cc3[N+](=O)[O-])CC2)c1	-15%	-62*	7%	20%	?	0%
COc1cc(OC)c(NS(=O)(=O)c2ccc3c(c2)NC(=O)CCS3)cc1Cl	-28%[46.1 µM]	-63*	/	/	/	-29%
COc1ccc(C)c2sc(NC(=O)CCS(=O)(=O)c3ccccc3)nc12	?	-89*	?	3%	?	-17%
CCCCCc1c(-c2ccc(F)cc2)ncn1CCc1ccccc1OC	/	-28	/	/	/	?
Cc1nc(C)c(-c2csc(Nc3ccc(F)cc3)n2)s1	?	-10	?	-10%	4.5µM*	-11%
O=C(/C=C/c1ccc(-c2ccccc2[N+](=O)[O-])o1)c1ccccc1	8%	43	?	?	-17%	4%
C=CCN1c2ccccc2[C@]23CCC(=O)N(CCc4ccccn4)C2=NC(C(=O)OC)=C(C(=O)OC)[C@H]13	/	/	4%[14.2 µM]	/	/	/
Cc1nc(Nc2ccccc2)c2nc(-c3ccccc3)n(CCCN3CCCCC3C)c2n1 (centres undefined)	/	/	/	0%	/	/
Cc1cccc(Cn2c(=O)n3nc(-c4ccccc4)nc3c3ccccc32)c1	-25%[46.1 µM]	-38	-28%[46.1 µM]	/	/	?
Nc1c(C(=O)N2CCOCC2)sc2nc3c(cc12)CCCC3	?	?	?	-2%	-7%	11µM*
SMILES	Lassa entry inh	HCMV inh	Marburg entry inh	FBPA Giardia inh	HCV inh	FMDV antiviral
Cn1cc(S(=O)(=O)N2CCc3ccccc32)cc1C(=O)NC(C)(C)C	/	-79*	/	-5%	?	?
FC(F)(F)c1cc(CO[C@H]2CCCN[C@H]2c2ccccc2)cc(C(F)(F)F)c1	/	/	14µM*	-11%	/	0%
COc1ccc(-c2noc(CN(C(=O)C(C)Oc3ccc(C)cc3)C(C)C)n2)cc1 (centres undefined)	-22%[46.1 µM]	?	?	/	/	0%
Cc1nn(C)c(C)c1NS(=O)(=O)c1ccc(N2CCCC2=O)cc1	?	-62*	?	3%	?	?
Cc1oc2c(c1C(=O)NCc1cccnc1)C(=O)c1ccccc1C2=O	/	/	/	?	1.6µM*	3.2µM*
CN(C)CCCN1C(=O)C(O)=C(C(=O)c2cc3ccccc3o2)[C@@H]1c1ccccc1	/	/	11%	/	/	/
CCCCCn1c(CN2CCN(c3cc(Cl)ccc3C)CC2)nc2c1c(=O)[nH]c(=O)n2C	?	?	16µM*	7%	?	28µM*
COc1cccc(Nc2ncc3nc(-c4ccccc4)c(=O)n(Cc4cccs4)c3n2)c1	/	/	/	1%	/	-2%
COc1ccc(-n2cc(CNCCc3cscn3)c(-c3ccccc3Cl)n2)cc1	-27%[46.1 µM]	-37	?	5%	-2%	-6%
COc1cccc(Nc2nccc3[nH]c(-c4ccc(F)c(F)c4)nc23)c1	/	-5	/	/	/	/
COC(=O)c1c(C)oc2ccc(N(C(C)=O)S(=O)(=O)c3ccccc3)cc12	?	-35	?	/	?	-16%
COc1cccc(OC)c1C(=O)NC(=S)Nc1cccc(NC(=O)c2ccco2)c1	13%	-61*	?	2%	15%	-27%
O=C1c2c(O)cc(O)cc2O[C@H](c2ccc(O)c(O)c2)C1O (some centres undefined)	/	/	/	-19%	/	/
COc1ccccc1CN(Cc1c(Cl)cccc1Cl)S(=O)(=O)c1ccc(Br)cc1	9%[46.1 µM]	-12	/	/	/	-12%
Cc1cc(C)c(OCC(=O)N(Cc2ccco2)Cc2ccco2)c(C)c1	1%[46.1 µM]	-20	-13%[46.1 µM]	/	/	-16%
COc1ccc(NC(=O)Nc2cccc(F)c2)c(OC)c1	24%[46.1 µM]	30	16%[46.1 µM]	-14%	-27%	37%
O=C(NC1CCN(Cc2ccccc2)CC1)c1cccc(S(=O)(=O)Nc2ccc(F)cc2)c1	/	-77*	/	/	?	-20%
CCc1ccc(NC(=O)C2CCC(CNS(=O)(=O)c3ccc4c(c3)CC(C)N4C(C)=O)CC2)cc1 (centres undefined)	-1%[46.1 µM]	29	/	/	/	18µM*

Compound activity from PubChem.
